Measurements reported in PubChem BioAssay (EPA / NIEHS).
Inconclusive results are not listed. More than one record can exist for a structure, and the calls need not agree. Activity calls are given as the source filed them. Rule for the calls, unless noted: active = hit-call score of the fitted dose curve at least 0.9, where 1 is the maximum; inconclusive = response in the unintended direction; inactive = score below 0.9.

What was measured:
[1] = molecular target: human RAR-related Orphan Receptor gamma (RORg), RORC (gene 6097) (UniProt P51449); test: ATG_RORg_TRANS: Attagene TRANS-FACTORIAL HepG2 Assay for human RAR-related Orphan Receptor gamma (RORg) (AID 2283011)
human RAR-related Orphan Receptor gamma (RORg), RORC (gene 6097), sequence (P51449 whole entry, looked up, the tested form may be a part): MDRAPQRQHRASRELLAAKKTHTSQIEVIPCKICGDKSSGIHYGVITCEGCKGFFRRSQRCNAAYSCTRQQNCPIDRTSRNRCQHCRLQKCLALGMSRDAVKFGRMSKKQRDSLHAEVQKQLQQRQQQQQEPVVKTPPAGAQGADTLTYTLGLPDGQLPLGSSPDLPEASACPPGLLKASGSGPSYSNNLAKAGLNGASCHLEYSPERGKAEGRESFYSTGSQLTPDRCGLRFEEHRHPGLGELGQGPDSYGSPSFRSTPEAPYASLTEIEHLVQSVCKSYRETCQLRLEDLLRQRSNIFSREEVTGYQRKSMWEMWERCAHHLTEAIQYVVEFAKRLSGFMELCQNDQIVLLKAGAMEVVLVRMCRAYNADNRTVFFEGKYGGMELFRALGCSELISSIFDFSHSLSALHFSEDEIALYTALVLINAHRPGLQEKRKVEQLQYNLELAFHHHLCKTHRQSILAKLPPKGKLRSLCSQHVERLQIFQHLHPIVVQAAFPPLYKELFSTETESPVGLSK
Method in brief: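 Transient MRTU transfection of HepG2 (TRANS format, exogenous NR-Gal4 chimera). 24 h dosing. Total RNA → oligo(dT) RT → PCR → 6-FAM labelling → HpaI cut → CE. Gain vs DMSO.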

[2] = read-out: Interleukin-1 alpha (IL1a), IL1A (gene 3552); test: BSK_BE3C_IL1a: BioMAP Diversity Plus: BE3C Assay for Interleukin-1 alpha (IL1a) Biomarker Activity (AID 2283016; active = hit-call score of the fitted dose curve at least 0.9, where 1 is the maximum; inactive = score below 0.9); details: primary human bronchial epithelial cells; actives raise or lower the signal
Method in brief: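 Human primary bronchial epithelial cells (BE3C system) were dosed with compound and IL-1a measured by ELISA 24 h later. Activity was fitted bidirectionally against DMSO baseline; cytotoxicity was tracked in parallel cultures by SRB total-protein staining.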

[3] = read-out: Monocyte Chemoattractant Protein-1 (MCP1), CCL2 (gene 6347); test: BSK_3C_MCP1: BioMAP Diversity Plus: 3C Assay for Monocyte Chemoattractant Protein-1 (MCP1) Biomarker Activity (AID 2283017; active = hit-call score of the fitted dose curve at least 0.9, where 1 is the maximum; inactive = score below 0.9); details: primary human endothelial cells (HUVEC); actives raise or lower the signal
Method in brief: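 HUVEC, 3C system; 24 h chemical exposure; MCP-1 by ELISA; bidirectional curve fit vs DMSO baseline.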

[4] = read-out: Monocyte Chemoattractant Protein-1 (MCP1), CCL2 (gene 6347); test: BSK_4H_MCP1: BioMAP Diversity Plus: 4H Assay for Monocyte Chemoattractant Protein-1 (MCP1) Biomarker Activity (AID 2283018; active = hit-call score of the fitted dose curve at least 0.9, where 1 is the maximum; inactive = score below 0.9); details: primary human endothelial cells (HUVEC); actives raise or lower the signal
Method in brief: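 Human umbilical vein endothelial cells (4H system) dosed with chemical; MCP-1 measured by ELISA 24 h after dosing. Bidirectional curve fitting against DMSO negative control as baseline; parallel SRB total-protein staining tracks overt cytotoxicity.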

[5] = read-out: Human Leukocyte Antigen - DR isotype (HLADR), HLA-DRA (gene 3122); test: BSK_3C_HLADR: BioMAP Diversity Plus: 3C Assay for Human Leukocyte Antigen - DR isotype (HLADR) Biomarker Activity (AID 2283019; active = hit-call score of the fitted dose curve at least 0.9, where 1 is the maximum; inactive = score below 0.9); details: primary human endothelial cells (HUVEC); actives raise or lower the signal
Method in brief: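 HUVEC, 3C stimulation, 24 h post-dose; HLA-DR by ELISA; bidirectional curve fit vs DMSO baseline; gain or loss of signal scored.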

[6] = read-out: Interleukin-8 (IL8), CXCL8 (gene 3576); test: BSK_3C_IL8: BioMAP Diversity Plus: 3C Assay for Interleukin-8 (IL8) Biomarker Activity (AID 2283020; active = hit-call score of the fitted dose curve at least 0.9, where 1 is the maximum; inactive = score below 0.9); details: primary human endothelial cells (HUVEC); actives raise or lower the signal
Method in brief: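 Primary human umbilical vein endothelial cells (3C system) were exposed to test chemical for 24 h, then IL-8 was quantified by ELISA. Responses were fitted bidirectionally against DMSO vehicle as baseline.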

[7] = BSK_3C_SRB: Viability Assessment in the BioMAP Diversity Plus: 3C Assay (AID 2283023; active = hit-call score of the fitted dose curve at least 0.9, where 1 is the maximum; inactive = score below 0.9;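 note: cells read 24 h after compound dosing; fitted both ways against DMSO so a hit may be signal rise or drop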); details: primary human endothelial cells (HUVEC)
Method in brief: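 HUVEC, 24 h post-dose; 10% TCA fix, 0.1% SRB stain, A560 nm. Bidirectional curve fit vs DMSO negative control.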

[8] = read-out: Matrix Metallopeptidase 1 (MMP1), MMP1 (gene 4312); test: BSK_BE3C_MMP1: BioMAP Diversity Plus: BE3C Assay for Matrix Metallopeptidase 1 (MMP1) Biomarker Activity (AID 2283024; active = hit-call score of the fitted dose curve at least 0.9, where 1 is the maximum; inactive = score below 0.9); details: primary human bronchial epithelial cells; actives raise or lower the signal
Method in brief: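 Primary human bronchial epithelial cells were dosed with test chemicals, and MMP1 levels were measured by ELISA 24 h later. Data were fitted bidirectionally against DMSO as the negative control and activity baseline.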

[9] = read-out: Pselectin, SELP (gene 6403); test: BSK_4H_Pselectin: BioMAP Diversity Plus: 4H Assay for Pselectin Biomarker Activity (AID 2283026; active = hit-call score of the fitted dose curve at least 0.9, where 1 is the maximum; inactive = score below 0.9); details: primary human endothelial cells (HUVEC); actives raise or lower the signal
Method in brief: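 Primary human umbilical vein endothelial cells were exposed to test chemical for 24 h, then cell-surface P-selectin was quantified by ELISA. Activity was fitted bidirectionally against DMSO as negative control and baseline.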

[10] = BSK_4H_SRB: Viability Assessment in the BioMAP Diversity Plus: 4H Assay (AID 2283027; active = hit-call score of the fitted dose curve at least 0.9, where 1 is the maximum; inactive = score below 0.9;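 note: cells exposed to compound for 24 h before staining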;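 for AC50: curves fitted both ways versus DMSO so AC50 may be loss or gain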); details: primary human endothelial cells (HUVEC)
Method in brief: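 Absorbance at 560 nm of SRB-stained total protein served as the viability read-out in confluent primary human umbilical vein endothelium 24 h after chemical treatment. Curves were fitted bidirectionally against DMSO as negative control.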

[11] = BSK_BE3C_SRB: Viability Assessment in the BioMAP Diversity Plus: BE3C Assay (AID 2283028; active = hit-call score of the fitted dose curve at least 0.9, where 1 is the maximum; inactive = score below 0.9); details: primary human bronchial epithelial cells
Method in brief: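 Primary human bronchial epithelium; chemical dosing, 24 h; 10% TCA fix, 0.1% SRB stain, A560; bidirectional fit vs DMSO baseline.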

[12] = read-out: Thrombomodulin, THBD (gene 7056); test: BSK_3C_Thrombomodulin: BioMAP Diversity Plus: 3C Assay for Thrombomodulin Biomarker Activity (AID 2283029; active = hit-call score of the fitted dose curve at least 0.9, where 1 is the maximum; inactive = score below 0.9); details: primary human endothelial cells (HUVEC); actives raise or lower the signal
Method in brief: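 Primary human umbilical vein endothelial cells (3C system) were exposed to chemical for 24 h, then thrombomodulin levels were measured by ELISA. Activity was fitted bidirectionally against the DMSO negative control as baseline.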

[13] = read-out: Urokinase-type plasminogen activator receptor (uPAR), PLAUR (gene 5329); test: BSK_4H_uPAR: BioMAP Diversity Plus: 4H Assay for Urokinase-type plasminogen activator receptor (uPAR) Biomarker Activity (AID 2283030; active = hit-call score of the fitted dose curve at least 0.9, where 1 is the maximum; inactive = score below 0.9); details: primary human endothelial cells (HUVEC); actives raise or lower the signal
Method in brief: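 HUVEC, 24 h post-dose; uPAR by ELISA; bidirectional fit vs DMSO baseline.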

[14] = molecular target: Retinoic acid receptor RXR-alpha (Homo sapiens) (UniProt P19793); test: ATG_RXRa_TRANS: Attagene TRANS-FACTORIAL HepG2 Assay for human Retinoid X Receptor alpha (RXRa) (AID 2283012)
Retinoic acid receptor RXR-alpha (Homo sapiens), sequence (P19793 whole entry, looked up, the tested form may be a part): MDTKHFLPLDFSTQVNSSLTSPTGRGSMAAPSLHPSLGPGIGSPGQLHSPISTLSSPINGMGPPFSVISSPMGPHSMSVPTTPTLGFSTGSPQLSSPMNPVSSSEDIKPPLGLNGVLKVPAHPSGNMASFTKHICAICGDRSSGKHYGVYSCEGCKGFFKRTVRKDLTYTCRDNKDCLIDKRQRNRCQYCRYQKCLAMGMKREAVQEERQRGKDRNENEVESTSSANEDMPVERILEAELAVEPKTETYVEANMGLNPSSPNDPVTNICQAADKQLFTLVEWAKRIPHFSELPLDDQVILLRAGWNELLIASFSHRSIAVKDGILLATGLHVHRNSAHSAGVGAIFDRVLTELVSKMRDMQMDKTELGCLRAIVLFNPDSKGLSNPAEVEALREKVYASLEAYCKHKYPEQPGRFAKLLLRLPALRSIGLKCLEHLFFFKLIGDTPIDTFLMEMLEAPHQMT
Method in brief: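 HepG2 cells transiently transfected with multiplexed GAL4-UAS reporter units and chimeric NR-GAL4 fusions, dosed 24 h. Reporter mRNA measured by RT-PCR, FAM labelling, HpaI digestion and capillary electrophoresis; gain-of-signal fitted relative to DMSO baseline.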

[15] = molecular target: human Retinoid X Receptor beta (RXRb), RXRB (gene 6257) (UniProt P28702); test: ATG_RXRb_TRANS: Attagene TRANS-FACTORIAL HepG2 Assay for human Retinoid X Receptor beta (RXRb) (AID 2283013)
human Retinoid X Receptor beta (RXRb), RXRB (gene 6257), sequence (P28702 whole entry, looked up, the tested form may be a part): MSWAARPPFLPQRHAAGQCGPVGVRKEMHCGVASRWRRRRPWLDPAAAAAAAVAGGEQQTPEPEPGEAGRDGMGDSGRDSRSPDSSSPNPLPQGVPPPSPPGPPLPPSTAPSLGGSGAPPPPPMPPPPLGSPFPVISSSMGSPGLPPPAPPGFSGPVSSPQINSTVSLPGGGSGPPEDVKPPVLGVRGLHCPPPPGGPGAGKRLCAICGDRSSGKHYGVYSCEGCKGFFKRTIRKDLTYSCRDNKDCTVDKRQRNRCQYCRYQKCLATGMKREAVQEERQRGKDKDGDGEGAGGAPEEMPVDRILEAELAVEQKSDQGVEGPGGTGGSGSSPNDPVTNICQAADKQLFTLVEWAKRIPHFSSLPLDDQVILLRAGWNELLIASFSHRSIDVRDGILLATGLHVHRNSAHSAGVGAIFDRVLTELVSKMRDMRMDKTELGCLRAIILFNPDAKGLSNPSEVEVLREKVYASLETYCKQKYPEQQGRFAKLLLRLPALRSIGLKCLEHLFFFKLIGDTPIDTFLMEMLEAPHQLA
Method in brief: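 HepG2 cells transiently transfected with multiplexed reporter units driven by GAL4-UAS and exogenous chimeric NR-Gal4 proteins; treated 24 h. Reporter mRNA measured by RT-PCR, 6-FAM labelling and capillary electrophoresis; gain-of-signal fitted versus DMSO baseline.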

[16] = molecular target: human Thyroid Receptor alpha (THRa1), THRA (gene 7067) (UniProt P10827); test: ATG_THRa1_TRANS: Attagene TRANS-FACTORIAL HepG2 Assay for human Thyroid Receptor alpha (THRa1) (AID 2283014)
human Thyroid Receptor alpha (THRa1), THRA (gene 7067), sequence (P10827 whole entry, looked up, the tested form may be a part): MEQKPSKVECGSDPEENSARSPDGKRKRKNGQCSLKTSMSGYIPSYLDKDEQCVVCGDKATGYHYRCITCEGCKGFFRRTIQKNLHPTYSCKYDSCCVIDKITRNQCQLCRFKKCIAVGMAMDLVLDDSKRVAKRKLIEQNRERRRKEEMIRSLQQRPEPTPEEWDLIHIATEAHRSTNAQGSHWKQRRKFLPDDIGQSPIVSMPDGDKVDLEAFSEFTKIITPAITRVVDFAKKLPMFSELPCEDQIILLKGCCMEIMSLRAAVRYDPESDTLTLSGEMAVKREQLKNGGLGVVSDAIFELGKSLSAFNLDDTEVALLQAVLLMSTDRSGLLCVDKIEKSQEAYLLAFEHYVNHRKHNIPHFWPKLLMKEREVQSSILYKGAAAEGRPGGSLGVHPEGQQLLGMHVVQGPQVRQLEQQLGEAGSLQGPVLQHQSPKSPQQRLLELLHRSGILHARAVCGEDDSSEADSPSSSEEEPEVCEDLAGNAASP
Method in brief: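 Transient HepG2 transfection, NR-Gal4 chimera driving GAL4-UAS reporters; 24 h compound exposure; total RNA, oligo(dT) RT, PCR, fluorescent primer extension, capillary electrophoresis. Upward direction vs DMSO control.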

[17] = molecular target: human Vitamin D Receptor (VDR), VDR (gene 7421) (UniProt P11473); test: ATG_VDR_TRANS: Attagene TRANS-FACTORIAL HepG2 Assay for human Vitamin D Receptor (VDR) (AID 2283022)
human Vitamin D Receptor (VDR), VDR (gene 7421), sequence (P11473 whole entry, looked up, the tested form may be a part): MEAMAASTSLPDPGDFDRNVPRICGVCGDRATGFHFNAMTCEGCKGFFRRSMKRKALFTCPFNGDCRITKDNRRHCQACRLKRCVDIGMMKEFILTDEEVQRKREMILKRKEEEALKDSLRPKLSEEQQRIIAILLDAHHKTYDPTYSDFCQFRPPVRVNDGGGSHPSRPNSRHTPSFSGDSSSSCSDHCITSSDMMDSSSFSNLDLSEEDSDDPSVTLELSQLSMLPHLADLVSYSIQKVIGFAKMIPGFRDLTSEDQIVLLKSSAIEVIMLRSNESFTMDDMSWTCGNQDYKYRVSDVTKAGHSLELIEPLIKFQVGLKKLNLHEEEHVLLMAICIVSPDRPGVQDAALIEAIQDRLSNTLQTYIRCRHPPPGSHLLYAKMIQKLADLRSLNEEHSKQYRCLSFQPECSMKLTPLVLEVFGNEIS
Method in brief: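 RT-PCR/capillary electrophoresis read-out of reporter mRNA induction in transiently transfected HepG2; 24 h dosing; chimeric NR-Gal4 (TRANS format); gain-of-signal fit against DMSO baseline.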

[18] = BSK_3C_Vis: BioMAP Diversity Plus: 3C Assay for Morphology Visualization (AID 2283025; active = hit-call score of the fitted dose curve at least 0.9, where 1 is the maximum; inactive = score below 0.9;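 note: fitted both ways so gain or loss versus DMSO counts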); details: primary human endothelial cells (HUVEC)
Method in brief: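 Human umbilical vein endothelial cells in the 3C system were imaged by light microscopy 24 h after chemical dosing to record cell morphology. Activity was fitted bidirectionally against DMSO as negative control and baseline; the endpoint serves as a background control.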

Measured: AC50

CC(C)(CO)CO
active: [9] 5.64 µM
inactive: [1] | [2] | [3] | [4] | [5] | [6] | [7] | [8] | [9] | [10] | [11] | [12] | [13]

OC[C@H]1O[C@@H](O[C@H]2[C@H](O)[C@@H](O)[C@H](O)O[C@@H]2CO)[C@H](O)[C@@H](O)[C@H]1O
inactive: [14] | [15]

CCCCCCCCCCCCCC(=O)OCC
inactive: [1] | [16]

NC(N)=S
inactive: [1] | [16]

CC(C)C(=O)c1ccccc1
inactive: [14] | [15]

FC(F)(F)c1ccc(Cl)c(Cl)c1
inactive: [14]

NC(=O)NC(N)=O
inactive: [14] | [15]

O=C(O)c1ccc(C(=O)O)c(C(=O)O)c1
inactive: [14] | [15]

CC/C=C\CCOC(C)OCC (stereo not given)
inactive: [14]

O=C1CCCCCCCCCCCC(=O)OCCO1
inactive: [1] | [16]

CCC(=O)OC(C)(C)C1CC=C(C)CC1 (stereo not given)
inactive: [14] | [15]

CCCCOCC(C)OCC(C)O (stereo not given)
inactive: [1] | [16] | [17]

CC1=CCC(C(C)C)=CC1
inactive: [14] | [15]

CC(=N[Si](C)(C)C)O[Si](C)(C)C
inactive: [1] | [16] | [17]

CCCCOC(=O)C(C)OC(=O)CCC (stereo not given)
inactive: [1] | [16] | [17]

CCOC(=O)CC1(C)OCC(C)O1 (stereo not given)
inactive: [14]

CCC(=O)OC/C=C(\C)CCC=C(C)C
inactive: [1] | [17]

CC(CO)(CO)[N+](=O)[O-]
inactive: [14] | [15]

CCO[Si](CC)(OCC)OCC
inactive: [1] | [17]

OCC=Cc1ccccc1
inactive: [1] | [16] | [17]

CCCO
inactive: [1] | [17]

O=C(O)c1ccco1
inactive: [14] | [15]

CN(C)C(=O)Nc1ccccc1
inactive: [1] | [16] | [17]

CCCCCCCC1CCCC1=O (stereo not given)
active: [2] 34.1 µM | [3] 31.1 µM | [5] 31.6 µM | [6] 25.2 µM | [7] 32.9 µM | [8] 32.8 µM | [18] 37.8 µM | [9] 32.8 µM | [13] 30.7 µM
inactive: [14] | [15] | [4] | [10] | [11] | [12]

CCCCCCCCOC(C)=O
inactive: [14] | [15] | [16] | [17]

C=CCCCCCCCCC(=O)OCC
inactive: [14] | [16] | [17]
active: [15] 100 µM

COc1ccc(N)c(C)c1
inactive: [14] | [15] | [17]
active: [16] 73.2 µM

CCC(C)(C)c1cc(O)c(C(C)(C)CC)cc1O
inactive: [14] | [16] | [17]
active: [15] 59.9 µM

COc1ccccc1NC(=O)CC(C)=O
not listed: [1] | [16] | [17]
inactive: all other assays above

O=c1cc(-c2ccc(O)cc2)oc2cc(O)cc(O)c12
inactive: [14] | [15] | [16]

CCCCCCC(C)O (stereo not given)
inactive: [14] | [15]

C=C(C)CCCC(C)CCO (stereo not given)
inactive: [14] | [15] | [16]

COc1cc(OC)c2ccc(=O)oc2c1
inactive: [14] | [15]

C=COCC1CCC(COC=C)CC1 (stereo not given)
inactive: [14] | [15] | [16] | [17]

O=C(O)c1cccc(Cl)n1
inactive: [14] | [15] | [16] | [17]

C=CCOC(=O)/C=C\C(=O)OCC=C
inactive: [14] | [15] | [16] | [17]

CCCCOCCOC(=O)c1ccccc1C(=O)OCCOCCCC
inactive: [14] | [15] | [16] | [17]

C=C1CC[C@H]2O[C@]2(C)CC[C@@H]2[C@@H]1CC2(C)C
inactive: [14] | [17]
active: [15] 100 µM

c1ccc(Sc2ccccc2)cc1
inactive: [14] | [16] | [11]
active: [15] 100 µM | [2] 33.2 µM | [3] 29.1 µM | [4] 20 µM | [5] 30.3 µM | [6] 20 µM | [7] 32.3 µM | [8] 0.016 µM | [18] 37.8 µM | [9] 29.6 µM | [10] 31.1 µM | [12] 20 µM | [13] 32.7 µM

CCCCCCCOC(C)=O
inactive: [14] | [15] | [16] | [17]
